Screens (PubChem)
IDE inh: inhibits human insulin-degrading enzyme in HEK cells; inhibition, % at 5.59 µM; hit rate 0.41% among 320,000; FAbetaB cleavage, fluorescence polarization; AID 434962;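 active = percent inhibition above the average of all tested compounds plus 3 SD, set per screening campaign, cut at about 16% in these data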;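 note: IDE supplied by intact live HEK cells; FP after avidin binding of uncleaved biotin substrate so inhibition keeps polarization high; 0% = DMSO wells and 100% = 60 µM reference IDE inhibitor Ii1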
Target sequence (P14735 whole entry, looked up): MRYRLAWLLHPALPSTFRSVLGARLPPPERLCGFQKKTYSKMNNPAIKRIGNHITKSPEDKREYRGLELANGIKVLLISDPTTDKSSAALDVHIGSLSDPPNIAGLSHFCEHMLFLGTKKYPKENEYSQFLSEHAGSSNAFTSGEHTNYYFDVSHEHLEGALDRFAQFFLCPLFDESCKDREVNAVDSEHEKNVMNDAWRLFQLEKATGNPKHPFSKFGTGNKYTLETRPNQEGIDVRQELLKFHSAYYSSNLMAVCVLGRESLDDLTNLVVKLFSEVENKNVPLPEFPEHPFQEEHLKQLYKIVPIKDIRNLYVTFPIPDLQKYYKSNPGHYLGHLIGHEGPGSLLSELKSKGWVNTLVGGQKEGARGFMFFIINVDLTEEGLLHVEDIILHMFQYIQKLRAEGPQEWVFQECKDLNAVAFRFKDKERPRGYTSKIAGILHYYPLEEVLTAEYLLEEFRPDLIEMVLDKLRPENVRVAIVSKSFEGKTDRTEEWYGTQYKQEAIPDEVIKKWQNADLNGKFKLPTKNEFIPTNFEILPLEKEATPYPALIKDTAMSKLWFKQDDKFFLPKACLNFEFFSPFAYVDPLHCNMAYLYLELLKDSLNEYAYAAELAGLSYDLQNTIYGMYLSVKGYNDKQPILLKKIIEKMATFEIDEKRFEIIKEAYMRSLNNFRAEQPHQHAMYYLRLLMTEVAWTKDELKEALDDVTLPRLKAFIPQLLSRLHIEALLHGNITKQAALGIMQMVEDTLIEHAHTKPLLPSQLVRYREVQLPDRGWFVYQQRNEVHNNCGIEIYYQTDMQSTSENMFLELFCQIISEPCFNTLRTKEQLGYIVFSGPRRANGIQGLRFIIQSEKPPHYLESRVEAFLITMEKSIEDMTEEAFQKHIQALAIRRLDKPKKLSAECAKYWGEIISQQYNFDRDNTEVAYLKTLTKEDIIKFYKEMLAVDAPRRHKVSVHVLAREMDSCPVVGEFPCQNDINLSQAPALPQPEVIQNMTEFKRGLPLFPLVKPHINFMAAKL
ALR H2O2 inh: blocks human ALR sulfhydryl oxidase activity. purified ALR, DTT oxidation, H2O2 HRP-luminol luminescence. inhibition, % (concentration not given with the values). hit rate 3.8% among 290,000;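 active = mean replicate inhibition above about 79%, with every replicate also reaching it, limit read from the data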
PfM18AAP inh: PfM18AAP enzyme inhibition | recombinant PfM18AAP, H-Glu-NHMec fluorogenic cleavage | inhibition, % at 7.35 µM | hit rate 1.2% among 290,000 | AID 1822;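 active = inhibition above the campaign mean inhibition over all tested compounds plus 3 SD, cut at about 28% in these data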;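 note: 0% = plate median of test compound wells and 100% = 2 mM ZnCl2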
PolyA inhibitor: inhibitors of polyadenylation in S. cerevisiae | activity score, % at 12 µM | S. cerevisiae SKY197-pL101 polyadenylation reporter, beta-gal luminescence; efflux-impaired pdr1/pdr3 knockout yeast; score 100 = 6 SD above DMSO | hit rate 0.02% among 300,000;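 active = lowest replicate activity score at least 50, where 100 means six control SD above control mean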;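 note: yeast exposed to compound for 9 h at 30 °C; higher score means more reporter readthrough which indicates perturbed polyadenylation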
CaV13 FRET inh: Disruptors of the CACNA1D IQ motif to Ca2+-dependent inactivation inhibitor domain association, primary screening, Förster resonance energy transfer in intact living …; HEK cells, CFP/YFP FRET ICDI-IQ, plate reader, 10 min; percent FRET-ratio fall versus neutral wells; hit rate 0.098% among 340,000; inhibition, % at 12.3 µM; AID 743397;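 active = mean replicate inhibition of at least 30% and at least 1% of replicates passing that level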;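 note: 0% = median of the neutral control wells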
IDE cell activ: IDE (human) activation, cell-based. HEK cells, FAbeta-B cleavage, fluorescence polarization; 0% vehicle, 100% cell-free pure enzyme wells. activation, % at 5.96 µM. hit rate 0.073% among 340,000. AID 493087;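 active = activation above the mean of all tested compounds plus 3 SD, set per screening campaign, cut at about 17% in these data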
Active calls of the source: *. This is a sample that favours compounds with a hit; in the whole collection about 4.1% have one here.

Screening O=S(=O)(c1cccc(-c2n[nH]c(=S)n2-c2ccccc2Cl)c1)N1CCOCC1 returned IDE inh 2.1, ALR H2O2 inh 98.9*, CaV13 FRET inh -4.7 and IDE cell activ 0.9.
For COc1ccccc1C(=O)Nc1ccc2c(c1)nc1n2CCSC1 the results were IDE inh 0.6, ALR H2O2 inh 99.0*, PfM18AAP inh 5.3, CaV13 FRET inh -4.6 and IDE cell activ -1.0.
Screening COc1ccc(Nc2ccccc2N)cc1 returned IDE inh -0.5, ALR H2O2 inh 98.4*, PfM18AAP inh 9.8, PolyA inhibitor -2.0, CaV13 FRET inh -4.3 and IDE cell activ 6.4.
CC(=O)Nc1ccc(N2C(=O)CSC2c2ccc([N+](=O)[O-])cc2)cc1 (stereo not drawn) was read as IDE inh 5.3, ALR H2O2 inh inconclusive, PfM18AAP inh -0.1, PolyA inhibitor -6.2, CaV13 FRET inh -18.7 and IDE cell activ 6.0.
Screening CC(=O)c1c(C)[nH]c(C(=O)CSc2nnc(N)s2)c1C returned IDE inh -3.2, ALR H2O2 inh 28.7, PfM18AAP inh -1.3, PolyA inhibitor -5.5, CaV13 FRET inh -4.8 and IDE cell activ 1.3.
COc1ccc(NC(=O)c2cc([N+](=O)[O-])ccc2O)cc1 was read as IDE inh 3.4, ALR H2O2 inh 5.2, PfM18AAP inh 0.8, PolyA inhibitor -8.7, CaV13 FRET inh -6.1 and IDE cell activ 22.2*.
`CN(C)CCCN1c2ccc(O)cc2Sc2ccc(Cl)cc21` gave CaV13 FRET inh -8.0.
Screening O=C(O)C1Sc2[nH]c(=O)sc2C2c3cc(Cl)ccc3OC(=O)C12 (stereo not drawn) returned IDE inh -0.3, ALR H2O2 inh 94.0*, PfM18AAP inh 5.4, PolyA inhibitor 10.8, CaV13 FRET inh -3.4 and IDE cell activ 5.5.
For Cc1ccc(CNC(=O)C(NS(=O)(=O)c2cccs2)C(C)C)cc1 (stereo not drawn) the results were IDE inh 4.2, PfM18AAP inh -0.5, PolyA inhibitor 1.9, CaV13 FRET inh -9.7 and IDE cell activ 0.2.
CCC(C)(C)c1nnc(NC(=O)CCC2CCCCC2)s1 was read as IDE inh 0.8, ALR H2O2 inh 10.9, PolyA inhibitor 2.7 and CaV13 FRET inh -5.0.
`CCOC(=O)c1c(-c2ccc(OC)cc2)csc1/N=C/C1C(=O)CCCC1=O` gave IDE inh 0.7, ALR H2O2 inh 48.0, PfM18AAP inh 33.5*, PolyA inhibitor -18.1, CaV13 FRET inh -4.7 and IDE cell activ -0.9.
Screening CCN1CCSc2ccc(C(=O)NCc3cccc(F)c3)cc21 returned IDE inh 4.0, ALR H2O2 inh 98.6*, PfM18AAP inh 4.2, PolyA inhibitor 7.8, CaV13 FRET inh -6.5 and IDE cell activ -6.0.
`O=C(CNC(=O)c1cccc(OC(F)F)c1)OCc1cc(=O)n2cc(Br)ccc2n1` gave IDE inh 4.3, PfM18AAP inh -5.9, PolyA inhibitor 0.6, CaV13 FRET inh -5.5 and IDE cell activ 7.0.
For O=[N+]([O-])c1cc(/C=N/O)ccc1N1CCCC1 the results were IDE inh 0.8, ALR H2O2 inh 91.8*, PfM18AAP inh -7.8, PolyA inhibitor 3.9, CaV13 FRET inh -5.8 and IDE cell activ -3.6.
Screening C#CCOCCOCCOCCNc1nc(N2CCN(C(=O)CCCCCCCCCCNC(=O)Cn3cc(C[C@@H](C)O)nn3)CC2)nc(N2CCN(C(=O)CCCCCCCCCCNC(=O)[C@H](CCCN=C(N)N)n3cc(C[C@@H](C)CC)nn3)CC2)n1 returned IDE inh 7.9, ALR H2O2 inh -3.4, PolyA inhibitor -4.0 and IDE cell activ 35.2*.
`COc1cc(NC(=S)NCc2cccnc2)cc(OC)c1` gave IDE inh 4.9, ALR H2O2 inh -5.6, PfM18AAP inh -12.1, PolyA inhibitor -4.0, CaV13 FRET inh 2.8 and IDE cell activ -0.9.
CN(C)c1ccc(/C=C(\NC(=O)c2ccccc2)C(=O)NCCCn2ccnc2)cc1 was read as IDE inh 0.5, ALR H2O2 inh 99.0*, PfM18AAP inh 7.4, PolyA inhibitor 1.3, CaV13 FRET inh -3.3 and IDE cell activ 1.2.
For CCCC(=O)c1c[nH]c(C(=O)N2CCOCC2)c1 the results were IDE inh 9.4, ALR H2O2 inh -5.5, PfM18AAP inh 3.3, PolyA inhibitor 3.4, CaV13 FRET inh -3.8 and IDE cell activ -1.3.
COCCCN1C(=O)C(CC(=O)NCCCN(C)C)CC(C(=O)N2CCCCCC2)=C1C (stereo not drawn) was read as CaV13 FRET inh -13.9.
COCCNC(=O)CS(=O)Cc1nc(-c2ccc(Cl)cc2)oc1C (stereo not drawn) was read as IDE inh 4.5, PfM18AAP inh -1.1, PolyA inhibitor -18.1, CaV13 FRET inh -9.7 and IDE cell activ -9.9.
For CCCCNC(=O)CS(=O)Cc1nc(-c2ccc(C)cc2)oc1C (stereo not drawn) the results were IDE inh -0.6, ALR H2O2 inh 98.7*, PfM18AAP inh 3.6, PolyA inhibitor -6.2, CaV13 FRET inh -2.7 and IDE cell activ -1.2.
Screening CC1C(=O)N2CCCc3cc(NC(=O)C(=O)NCc4cccnc4)cc1c32 (stereo not drawn) returned IDE inh 0.1, ALR H2O2 inh -4.0, PolyA inhibitor 1.1, CaV13 FRET inh -5.5 and IDE cell activ 1.5.
Screening COc1ccc(-c2nc(CSCC(=O)N3CCN(c4cccc(C)c4)C(C)C3)c(C)o2)cc1OC (stereo not drawn) returned IDE inh 1.1, ALR H2O2 inh 99.3*, PfM18AAP inh -3.8, PolyA inhibitor -16.9, CaV13 FRET inh 0.4 and IDE cell activ 5.8.
`C=CCn1c(SCC(C)=O)nc2scc(-c3ccc(C)o3)c2c1=O` gave IDE inh 4.2, ALR H2O2 inh 96.2*, PfM18AAP inh -43.5, PolyA inhibitor -20.3, CaV13 FRET inh -2.0 and IDE cell activ -0.7.
Cc1ccc(NNC(=O)c2ccno2)cc1Cl was read as IDE inh -0.7, ALR H2O2 inh 98.5*, PfM18AAP inh 17.4, PolyA inhibitor -25.5, CaV13 FRET inh -19.9 and IDE cell activ -1.9.
`CCc1ccccc1NC(=O)c1sc2nc(C)cc(C)c2c1N` gave IDE inh -1.9, PfM18AAP inh 5.2, PolyA inhibitor -21.0, CaV13 FRET inh -0.2 and IDE cell activ -1.4.
CC1Cc2ccccc2N1CC(=O)Nc1ccc2c(c1)OCCCO2 (stereo not drawn) was read as IDE inh -1.9, ALR H2O2 inh 13.4, CaV13 FRET inh -2.9 and IDE cell activ 2.0.
For CN(C)CCC(=O)N1c2ccccc2Sc2ccc(C(F)(F)F)cc21 the results were IDE inh -3.9, ALR H2O2 inh 97.6*, PfM18AAP inh 6.1, PolyA inhibitor -30.4, CaV13 FRET inh -1.8 and IDE cell activ 4.9.
